# From PubChem BioAssay
# Test: HepG2 liver cancer cell viability effects, profiling panel, resazurin fluorescence, 24 h, PK04 Diversity Set (AID 1172); note: test concentration not given here
# Settings: higher = more signal
row,SMILES,z-score
1,O=C1NC(=O)C2C1C=CC(C(O)c1cc(C(F)(F)F)cc(C(F)(F)F)c1)N2Nc1ccccn1 (stereo not given),-0.85
2,C=C(/C(=C/C[C@H](OC(C)=O)c1ccccc1OCCO)c1cnc2ccccc2c1)C(C)C,-0.558
3,COC(=O)[C@H](Cc1ccccc1)N1CC2=C[C@@H](C3CC3)n3c(=O)n(C)c(=O)n3[C@H]2[C@@H]1[C@@H](O)Cc1ccccc1,-0.0568
4,CC(=O)n1cc(C(O)C2C=CC3C(=O)N(c4ccccc4)C(=O)C3N2Nc2ccc([N+](=O)[O-])cc2)c2ccccc21 (stereo not given),-0.768
5,CN1C=C(C(=O)OCCS(C)(=O)=O)C(C(=O)OCCS(C)(=O)=O)=CC(c2ccc(CO)cc2)=CC1C1CC1 (stereo not given),-0.15
6,COC(=O)[C@]1(CCC(=O)OC(C)(C)C)N=C(c2ccc(OCCCO)cc2)O[C@@H]1c1ccccc1CN=[N+]=[N-],-1.72
7,C=CCNC(=O)[C@@H]1[C@H]2C(=O)O[C@H](c3ccccc3)[C@H](c3ccccc3)N2[C@H](c2ccc(OCCO)cc2)[C@@]12C(=O)Nc1ccc(C#CCC(C(=O)OC)C(=O)OC)cc12,0.874
8,COC(=O)C(CC#Cc1ccc2c(c1)[C@]1(C(=O)N2)[C@H](c2ccc(OCCO)cc2)N2[C@H](c3ccccc3)[C@H](c3ccccc3)OC(=O)[C@H]2[C@@H]1C(=O)N1CCc2cc(OC)c(OC)cc2C1)C(=O)OC,0.399
9,NC(=O)N1C(=O)C2C(C1=O)C1C=C(c3ccc(CO)cc3)C2C(c2cccs2)N1Cc1cccc(OC(F)(F)F)c1 (stereo not given),-0.532
10,C=CCC(OC(C)=O)[C@@H]1[C@@H](N(Cc2ccc(-c3ccccc3)cc2)C(=O)c2cccc3ccccc23)c2cc(OCCCO)ccc2N1C(=O)c1ccc(-c2ccccc2)cc1 (stereo not given in full),-0.398
